Assays:
Experiment in all cases: PBM binding z-score (relative to random genomic background probes); higher = stronger binding; sequences stand for … in GC…GCGATTGACAGCGTAGAATGAAGG
[1] = system: FXR:RXRa (NR concentration 270 nM, RXRa partner concentration 90 nM)
Method in brief: (§1)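 Antibodies against each partner of ligand-free nuclear receptor dimers (one per run) detected binding on custom Agilent 4×180K protein-binding microarrays after 1 h incubation. The double-stranded probes had 34-nt variable regions carrying direct-repeat seeds, single-nucleotide variants, half-site ablations and random human genomic background sequences. Binding z-scores, from regression-normalized fluorescence, use the random background probes as reference.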

[2] = system: LXRa:RXRa (NR concentration 270 nM, RXRa partner concentration 90 nM)
Method in brief: as §1

[3] = system: LXRa homodimer (NR concentration 270 nM)
Method in brief: as §1

[4] = system: LXRb:RXRa (NR concentration 270 nM, RXRa partner concentration 90 nM)
Method in brief: as §1

[5] = system: LXRb homodimer (NR concentration 270 nM)
Method in brief: as §1

[6] = system: PPARa:RXRa (NR concentration 270 nM, RXRa partner concentration 90 nM)
Method in brief: as §1

[7] = system: PPARg:RXRa (NR concentration 180 nM, RXRa partner concentration 90 nM)
Method in brief: as §1

[8] = system: PPARg:RXRa 270nM:90nM, anti-RXR (NR concentration 270 nM, RXRa partner concentration 90 nM)
Method in brief: as §1

[9] = system: PPARg:RXRa 30nM:10nM, anti-RXR (NR concentration 30 nM, RXRa partner concentration 10 nM)
Method in brief: as §1

[10] = system: PPARg:RXRa 90nM:30nM, anti-RXR (NR concentration 90 nM, RXRa partner concentration 30 nM)
Method in brief: as §1

[11] = system: PPARg:RXRa DBDmut IVT, anti-RXR (DBD mutation: RXRa K156A/R161A, NR concentration 270 nM, RXRa partner concentration 90 nM)
Method in brief: as §1

[12] = system: PPARg:RXRa IVT, anti-PPARg (NR concentration 270 nM, RXRa partner concentration 90 nM)
Method in brief: as §1

[13] = system: PPARg DBDmut:RXRa IVT, anti-PPARg (DBD mutation: PPARg1 K132A/R137A, NR concentration 270 nM, RXRa partner concentration 90 nM)
Method in brief: as §1

[14] = system: PPARg DBDmut IVT, anti-PPARg (DBD mutation: PPARg1 K132A/R137A, NR concentration 270 nM)
Method in brief: as §1

[15] = system: PPARg homodimer (NR concentration 180 nM)
Method in brief: as §1

[16] = system: PXR:RXRa (NR concentration 270 nM, RXRa partner concentration 90 nM)
Method in brief: as §1

[17] = system: PXR homodimer (NR concentration 270 nM)
Method in brief: as §1

[18] = system: RARa:RXR (NR concentration 270 nM, RXRa partner concentration 90 nM)
Method in brief: as §1

[19] = system: RARa homodimer (NR concentration 270 nM)
Method in brief: as §1

[20] = system: RARb:RXRa (NR concentration 270 nM, RXRa partner concentration 90 nM)
Method in brief: as §1

| Sequence | PBM binding z-score [1] | PBM binding z-score [2] | PBM binding z-score [3] | PBM binding z-score [4] | PBM binding z-score [5] | PBM binding z-score [6] | PBM binding z-score [7] | PBM binding z-score [8] | PBM binding z-score [9] | PBM binding z-score [10] | PBM binding z-score [11] | PBM binding z-score [12] | PBM binding z-score [13] | PBM binding z-score [14] | PBM binding z-score [15] | PBM binding z-score [16] | PBM binding z-score [17] | PBM binding z-score [18] | PBM binding z-score [19] | PBM binding z-score [20] |
| --- | --- | --- | --- | --- | --- | --- | --- | --- | --- | --- | --- | --- | --- | --- | --- | --- | --- | --- | --- | --- |
| GGAACGAGGGCATTCGAGTTGGTAGCATGGCGAT | 0.825 | 0.72 | -0.575 | -0.0954 | -1.08 | 1.06 | 0.508 | 0.442 | -0.573 | -0.227 | 3.06 | 2.06 | -0.924 | 0.13 | -0.0441 | 2.69 | 0.354 | 0.386 | -0.393 | 1.86 |
| TCTTCTAGATCAATAGAGGTTAAGAAAGTGCGCT | 0.907 | 3.4 | 0.664 | 1.92 | 0.831 | 1.9 | 0.156 | 2 | 3.32 | 2.76 | 2.16 | 1.48 | 1.87 | 0.999 | 0.764 | 3.02 | 0.423 | 1.8 | 0.413 | 0.98 |
| CGAACTAGGTCATCCAGGACAATGAATACATTGA | 4.61 | 2.74 | 0.73 | 2.14 | 0.294 | 4.83 | 7.88 | 6.22 | 4.07 | 6.1 | 7.89 | 8.42 | 3.32 | 1.7 | 1.95 | 2.1 | 2.1 | 2.31 | 0.706 | 3.87 |
| GCGACTGGGGCATCAGTAGGTTACCATAACTTAA | -0.329 | -0.299 | -0.273 | 0.586 | -0.678 | 1.55 | 1.69 | 1.5 | 0.0376 | 0.86 | 4.06 | 4.04 | -0.43 | -0.245 | 0.247 | 0.02 | -0.313 | 0.416 | -0.569 | 0.805 |
| GCTGCTAGGTCAGATTGGTCAGCTAACGGGTACG | 1.36 | 0.957 | -0.166 | 0.562 | -0.238 | 1.68 | 0.672 | 0.718 | -0.273 | 0.427 | 2.72 | 2.3 | -0.411 | -0.686 | 0.271 | 0.33 | -0.223 | 0.855 | -0.468 | 3.27 |
| TAGCCTGGGTCATGGGCCAGTATACCACGCGAAC | 3.85 | 2.34 | -0.426 | 2.04 | -0.671 | 4.14 | 4.11 | 3.94 | 1.09 | 2.53 | 0.288 | 3.03 | 0.752 | -1.17 | 1.52 | 1.73 | -0.609 | 2.83 | -0.797 | 3.26 |
| CCTCGGAGGACTACAGGAGGTCAGAGCTGCCAGA | 0.709 | 3.27 | 2.29 | 1.62 | -0.728 | 1.8 | 0.238 | -0.104 | -0.885 | -0.225 | -0.516 | -0.34 | -1.03 | -2.28 | 0.985 | 2.04 | 0.121 | 2.24 | -0.496 | 1.93 |
| ACTATTAGTTGAGACGAGGGCACCCGATAGGTTG | 0.0849 | 0.0854 | -0.0764 | 0.0614 | 0.318 | 0.202 | 0.813 | 0.197 | 0.108 | 0.163 | -0.207 | 0.476 | 0.77 | 0.797 | -0.607 | 1.33 | 0.328 | 1.2 | 0.511 | 0.966 |
| CCTACTGGGCTAAAGGTCATTGATTCCAATGCTC | 4.68 | 4.85 | 4.14 | 4.48 | 0.6 | 6.09 | 11.2 | 9.38 | 9.13 | 10.4 | 4.37 | 6.31 | -0.17 | -0.112 | 4.02 | 4.97 | 1.35 | 5.44 | 0.872 | 4.26 |
| ATCGAAAGGTCGGCGAGGTGAGTATACACCGTTT | 3.23 | 2.52 | -0.167 | 1.9 | 0.199 | 3.76 | 1.57 | 2.25 | 0.34 | 1.11 | -0.166 | 1.39 | 0.74 | 0.0118 | 0.989 | 2.25 | -0.157 | 2.77 | -0.0319 | 3.5 |
| CAAACTAGGTCACGATAGGTCAAAGTCGAATGAC | 5.83 | 8.21 | 5.31 | 6.9 | 1.01 | 6.14 | 9.76 | 7.74 | 6.05 | 7.79 | 8.73 | 9.21 | 3.89 | 2.14 | 4.63 | 5.42 | 0.73 | 5.95 | 1.74 | 4.88 |
| TCATATAGGTAATACCGGTGAAAGTCGGCATCTA | 0.519 | 0.637 | 0.169 | 0.726 | 0.0983 | 1.44 | 0.698 | 2.2 | 4.02 | 3.31 | 3.57 | 2.28 | 0.77 | 0.786 | 0.599 | 0.488 | 0.00655 | 1.01 | 0.792 | 0.224 |
| ACTATTAGTTGACTTAGGGAAACCGATACGACGC | 0.197 | 0.155 | 0.512 | 0.0262 | 0.742 | -0.255 | 0.843 | 0.171 | 0.193 | 0.259 | 0.323 | 0.25 | 1.26 | 1.45 | 0.412 | -0.145 | 0.319 | 0.0911 | 0.75 | 0.0734 |
